# PubChem BioAssay (Tox21)
# Where “and” joins values, the source holds several entries; their conditions need not be identical. Equal entries are not always repeated. Records with an inconclusive call do not appear. A call without a number means that no potency is given here. Where a structure was tested more than once in an assay, its records may differ in their call. Calls of active or inactive are those of the source. Unless noted, calls come from the whole dose curve.
# Tests used:
# [1] = qHTS assay to identify small molecule antagonists of the vitamin D receptor (VDR) signaling pathway - cell viability counter screen (AID 743225; active = well fitted curve in the direction sought with a large enough effect in the repeat runs; an effect the other way counts as inactive or inconclusive; note: nearly all actives have a fitted effect of over 50% in size)
# Procedure, shortened: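 Same-well multiplex: following 16 h treatment of HEK 293T cells carrying a UAS-driven beta-lactamase reporter with compound and agonist (3 nM final), and a 2 h FRET substrate step, CellTiter-Glo was added and luminescence read after 30 min.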
# [2] = qHTS assay to identify small molecule agonists of the NFkB signaling pathway - cell viability counter screen (AID 1159515); note: nearly all actives have a fitted effect of over 55% in size
# Procedure, shortened: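 NFkB-bla ME-180 cells, 2,000/well, plated overnight at 37 C; compound added for 5 hr at 37 C. Viability read in the same wells as the bla reporter, by CellTiter-Glo luminescence after 30 min at room temperature.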
# [3] = qHTS assay to identify small molecule agonists of the endoplasmic reticulum stress response signaling pathway - cell viability counter screen (AID 1159517); note: nearly all actives have a fitted effect of over 50% in size;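 for activity change, negative = cytotoxicity: HeLa cells carrying an ER stress response element beta-lactamase reporter; series mostly up to about 61 µM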
# Procedure, shortened: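 CellTiter-Glo was added to wells already read for beta-lactamase FRET, and luminescence was recorded 30 min later. Cells: ESRE-bla HeLa, 1,500 per well, compound exposure 5 hr at 37 C.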
# [4] = biological target: Nuclear receptor ROR-gamma (Homo sapiens) (UniProt P51449); experiment: qHTS assay to identify small molecule antagonists of the retinoid-related orphan receptor gamma (ROR-gamma) signaling pathway (AID 1159521; active = well fitted curve in the direction sought with a large enough effect in the repeat runs; an effect the other way counts as inactive or inconclusive; note: nearly all actives have a fitted effect of over 50% in size;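 for activity change, negative = inhibition: CHO cells with doxycycline inducible ROR-gamma driving an RORE luciferase reporter; top concentration of the series differs between compounds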)
# Procedure, shortened: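 Inducible-expression reporter assay: doxycycline (1 uM final) switched on RORγ in CHO cells bearing a ROR response element-luciferase construct, with test compounds present from 2 h beforehand. Decreased luminescence after 16 h defined antagonist activity.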
# [5] = qHTS assay to identify small molecule agonists of the AP-1 signaling pathway - cell viability counter screen (AID 1159525); note: nearly all actives have a fitted effect of over 55% in size
# Procedure, shortened: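 ME-180 AP-1-bla, 2500 cells/well, Opti-MEM + 0.5% dialyzed FBS; overnight 37 °C; cpd 15-pt titration, 5 h 37 °C; CellTiter-Glo 30 min RT; luminescence read; normalised to TOAB and DMSO controls.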
# [6] = qHTS assay to identify small molecule agonists of the AP-1 signaling pathway (AID 1159526)
# [7] = biological target: Retinoic acid receptor RXR-alpha (Homo sapiens) (UniProt P19793); experiment: qHTS assay to identify small molecule agonists of the RXR signaling pathway (AID 1159527); note: nearly all actives have a fitted effect of over 35% in size
# Retinoic acid receptor RXR-alpha (Homo sapiens), sequence (P19793 whole entry, looked up): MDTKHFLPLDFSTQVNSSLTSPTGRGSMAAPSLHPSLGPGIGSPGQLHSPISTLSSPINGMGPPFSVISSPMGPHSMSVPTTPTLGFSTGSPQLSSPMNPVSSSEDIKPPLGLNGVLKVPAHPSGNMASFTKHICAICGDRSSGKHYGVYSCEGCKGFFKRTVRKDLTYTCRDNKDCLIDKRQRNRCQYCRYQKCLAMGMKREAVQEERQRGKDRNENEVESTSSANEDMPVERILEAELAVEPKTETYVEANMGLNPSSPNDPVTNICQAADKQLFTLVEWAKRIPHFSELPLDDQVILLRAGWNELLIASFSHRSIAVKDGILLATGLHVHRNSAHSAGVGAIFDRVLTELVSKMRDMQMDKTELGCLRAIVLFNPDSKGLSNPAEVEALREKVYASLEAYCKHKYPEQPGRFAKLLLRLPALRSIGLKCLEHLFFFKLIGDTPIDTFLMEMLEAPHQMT
# Procedure, shortened: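 Compounds in DMSO were added to RXR-alpha-UAS-bla HEK 293T cells kept in 2% charcoal-stripped serum, and incubated 16 hr at 37 C with 5% CO2. Reporter signal came from a 2 hr B/G FRET substrate step.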
# [8] = qHTS assay to identify small molecule agonists of the RXR signaling pathway - cell viability counter screen (AID 1159529; active = well fitted curve in the direction sought with a large enough effect in the repeat runs; an effect the other way counts as inactive or inconclusive; note: nearly all actives have a fitted effect of over 50% in size; for activity change, negative = cytotoxicity: series mostly up to about 77 µM)
# Procedure, shortened: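 Counter screen: CellTiter-Glo luminescence. Cells: RXR-alpha-UAS-bla HEK 293T. Medium: 2% charcoal-stripped FBS. Treatment: 16 h, 37 C. Reagent incubation: 30 min, RT.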
# [9] = qHTS assay to identify small molecule antagonists of the retinoid-related orphan receptor gamma (ROR-gamma) signaling pathway - cell viability counter screen (AID 1159520; active = well fitted curve in the direction sought with a large enough effect in the repeat runs; an effect the other way counts as inactive or inconclusive; note: nearly all actives have a fitted effect of over 50% in size)
# Procedure, shortened: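 Tet-on ROR gamma CHO cells (1,000/well) were plated 4 hr, given compounds in DMSO for 2 hr at 37 C, then induced with 1 uM final doxycycline for 16 hr. Viability was read as ATP by CellTiter-Glo luminescence after 30 min.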
# Potency is the fitted concentration of half-maximal effect.
SMILES,Potency [1],Potency [2],Potency [3],Potency [4],Potency [5],Potency [6],Potency [7],Potency [8],Potency [9],"activity change, negative = inhibition [4]",activation [6],activation [7],"activity change, negative = cytotoxicity [8]"
ClCCl,inactive,inactive,inactive,inactive,inactive,inactive,inactive,inactive,–,–,–,–,–
Cc1cccc(C(=O)O)c1O,inactive,inactive,inactive,inactive,–,inactive,inactive,inactive,inactive,–,–,–,–
C=Cc1ccccc1C=C,inactive,inactive,inactive,inactive,inactive,inactive,–,inactive,–,–,–,–,–
O=S(=O)(O)c1ccccc1/C=C/c1ccc(-c2ccc(/C=C/c3ccccc3S(=O)(=O)O)cc2)cc1,inactive,inactive,inactive,inactive,–,31.3 µM (active),35.2 µM (active),inactive,inactive,–,–,–,–
CC(C)(c1cc(Br)c(OCC(Br)CBr)c(Br)c1)c1cc(Br)c(OCC(Br)CBr)c(Br)c1 (centres undefined),inactive,inactive,inactive,inactive,inactive,inactive,inactive,inactive,–,–,–,–,–
COc1ccc(NC(=O)CC(C)=O)cc1,inactive,inactive,inactive,inactive,–,inactive,inactive,inactive,inactive,–,–,–,–
CCOc1ccc2ccccc2c1C(=O)N[C@@H]1C(=O)N2[C@@H]1SC(C)(C)[C@@H]2C(=O)O,inactive,inactive,inactive,–,inactive,inactive,inactive,inactive,inactive,–,–,–,–
CCCCC(CC)COC(=O)CCCCC(=O)OCc1ccccc1 (centres undefined),–,inactive,inactive,–,inactive,inactive,inactive,inactive,inactive,–,–,–,–
CCCCCCCCCCCCCC[N+](C)(C)Cc1ccccc1,24.9 µM (active) and 16.9 µM (active),49.7 µM (active),17.7 µM (active) and 23.9 µM (active),–,23.9 µM (active),–,–,7.03 µM (active) and 5.35 µM (active) and 2.51 mM (active),69.6 µM (active),–,–,–,–
CC(C)(C)c1ccc(C(O)CCCN2CCC(C(O)(c3ccccc3)c3ccccc3)CC2)cc1 (centres undefined),–,21.3 µM (active),21.3 µM (active),–,inactive,inactive,–,7.56 µM (active),–,–,–,–,–
O=c1oc2cc(O)ccc2c2oc3cc(O)ccc3c12,inactive,inactive,inactive,inactive,–,inactive,–,inactive,inactive,–,–,–,–
O=C(c1ccc(O)c(O)c1)c1ccc(O)cc1O,inactive,inactive,inactive,21.6 µM (active),inactive,inactive,–,inactive,–,–,–,–,–
C[C@@H](O)[C@H](N)C(=O)O,inactive,inactive,inactive,–,–,–,–,–,–,1.16% [at 19 µM] (inactive),-7.74% [at 15.8 µM] (inactive),0.146% [at 15.8 µM] (inactive),1.63% [at 15.8 µM] (inactive)
CNc1ccc([N+](=O)[O-])cc1,inactive,inactive,inactive,inactive,inactive,inactive,inactive,–,–,–,–,–,–
COc1cccc2c1C(=O)c1c(O)c3c(c(O)c1C2=O)C[C@@](O)(C(C)=O)C[C@@H]3O[C@H]1C[C@H](N)[C@H](O)[C@H](C)O1,inactive,inactive,0.952 µM (active),30.8 µM (active) and inactive,inactive,–,–,–,–,–,–,–,–
CN(C)c1ccc(C(=C2C=CC(=[N+](C)C)C=C2)c2ccc(N(C)C)cc2)cc1,9.72 µM (active) and 21.9 µM (active) and 19 µM (active),24.4 µM (active),12.3 µM (active) and 9.52 µM (active),1.36 µM (active) and 1.54 µM (active) and 2.66 µM (active),–,–,–,13.7 µM (active) and 19.5 µM (active) and 19 µM (active),6.08 µM (active) and 13.7 µM (active) and 5.31 µM (active),–,–,–,–
O=C1CCCCCCCCCCCCCCCO1,inactive,inactive,inactive,inactive,inactive,inactive,inactive,inactive,–,–,–,–,–
COc1ccc2c(c1)c(CC(=O)OC/C=C(\C)CC/C=C(\C)CCC=C(C)C)c(C)n2C(=O)c1ccc(Cl)cc1,inactive,inactive,inactive,–,inactive,inactive,–,inactive,–,–,–,–,–
CC1(C)CCC[C@]2(C)[C@H]3CCO[C@]3(C)CC[C@@H]12,–,inactive,inactive,inactive,–,inactive,inactive,inactive,inactive,–,–,–,–
CC(C(=O)O)c1ccc2c(c1)[nH]c1ccc(Cl)cc12 (centres undefined),inactive,inactive,inactive,inactive,inactive,inactive,–,inactive,–,–,–,–,–
CCC(C)(CCC(C)C)C(=O)[O][Sn]([CH3])([CH3])[O]C(=O)C(C)(CC)CCC(C)C (centres undefined),inactive,inactive,inactive,–,–,inactive,–,inactive,inactive,–,–,–,–
Cc1cc(C)c(/C=C2\C(=O)Nc3ccccc32)[nH]1,inactive,inactive,inactive,–,inactive,inactive,–,inactive,inactive,–,–,–,–
CCCC1CCC(=O)CC1,–,inactive,inactive,–,inactive,inactive,inactive,inactive,inactive,–,–,–,–
COc1cc(C)ccc1O,–,inactive,inactive,–,–,inactive,inactive,inactive,–,–,–,–,–
CCN(CCN)c1cccc(C)c1,inactive,inactive,inactive,–,inactive,inactive,–,inactive,inactive,–,–,–,–
CCC(C)n1ncn(-c2ccc(N3CCN(c4ccc(OC[C@H]5CO[C@](Cn6cncn6)(c6ccc(Cl)cc6Cl)O5)cc4)CC3)cc2)c1=O (some centres undefined),inactive,inactive,inactive,–,inactive,inactive,–,–,inactive,–,–,–,–
CCCCCCCCCCCCCC[N+](C)(C)C,26.6 µM (active) and 6.16 µM (active) and 23.9 µM (active),54.9 µM (active),37.6 µM (active) and 34.6 µM (active) and 23.9 µM (active),–,42.2 µM (active) and 48.9 µM (active) and inactive,–,–,10.6 µM (active) and 15.5 µM (active) and 21.3 µM (active),61.1 µM (active),–,–,–,–
